Compound activity (PubChem BioAssay)
ssDAF-12 act – activates DAF-12 receptor from parasite S. stercoralis; HEK293 ssDAF-12/GRIP1 lit1-tk-luc reporter, luminescence; % of 3 µM dafachronic acid response; activation, % at 6.8 µM; actives 1% (n = 370,000);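 active means activation above the mean over all tested compounds plus 3 SD, cut at about 0.9% in these data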
DAX1 inh-1 – blocks DAX1 repression of SF-1 activated StAR promoter. HEK293T StAR-luciferase reporter, SF-1/DAX-1 repression relief. inhibition, % at 6.8 µM. actives 1.1% (n = 370,000). AID 652010;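 active means inhibition above the mean over all tested compounds plus 3 SD, cut at about 3.6% in these data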;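 further: higher inhibition means more luminescence from relief of DAX-1 repression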
NR1D1 modulator – modulators of human Rev-erb alpha DNA binding; actives 0.79% (n = 370,000); activity, % at 10 µM; Rev-erbα–FITC-DNA binding, fluorescence polarization, 90 min; AID 1259318; P20393;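 active means activity above about 14%, limit read from the data; passing the limit was not always enough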
hcDAF-12 act – H. contortus DAF-12 activation, primary screen; activation, % at 6.8 µM; AID 652067; HEK293 hcDAF-12 lit1-tk-luc reporter, luminescence; 0% DMSO, 100% Δ7-dafachronic acid; actives 1.4% (n = 370,000);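 active means activation above the mean of all tested compounds plus 3 SD, cut at about 5.5% in these data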
DAX1 inh-2 – inhibits human nuclear receptor DAX1 | P51843 | HEK293 Gal4-DAX1 luciferase reporter, luminescence | inhibition, % at 6.75 µM | actives 0.99% (n = 340,000) | AID 504766;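 active means inhibition above the mean over all tested compounds plus 3 SD, cut at about 4.2% in these data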;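 further: inhibition shows as a rise in luminescence from relieved DAX1 repression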
Target sequence (P51843 207-470 limits assumed): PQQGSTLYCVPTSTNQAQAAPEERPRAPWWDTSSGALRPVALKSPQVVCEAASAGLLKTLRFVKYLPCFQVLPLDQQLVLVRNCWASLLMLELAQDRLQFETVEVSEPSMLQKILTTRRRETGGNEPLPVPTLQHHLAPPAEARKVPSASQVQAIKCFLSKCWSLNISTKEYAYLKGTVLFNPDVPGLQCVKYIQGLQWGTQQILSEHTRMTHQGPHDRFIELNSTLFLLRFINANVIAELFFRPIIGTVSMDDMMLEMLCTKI
hgDAF-12 ag – hgDAF-12 agonism, primary luciferase screen; HEK293 GAL4-hgDAF12 UAS-luciferase reporter, agonist luminescence; normalized to butyrate control; AID 687014; actives 1.8% (n = 370,000); activation, % at 6.8 µM;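 active means activation above a cutoff set at the mean of all screened compounds plus 3 SD, cut at about 10% in these data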
Large screens that a line does not name were inactive. Sampled rows, rich in hits. Any-hit rate of the full collection: about 4.8%.

COc1ccc2c3n([n+]([O-])c2c1)CCN=C3c1ccc(C)cc1	ssDAF-12 act 1.1, hcDAF-12 act 5.6
CCOc1ccc(Cn2nnc(C(=O)NCCc3ccccc3)c2N)cc1	DAX1 inh-2 4.4
CC(=O)Nc1cncc(-c2ccc(CN(C)C)cc2)n1	none (no result: DAX1 inh-2)
Clc1ccc(OCc2noc(-c3ccsc3)n2)c(Cl)c1	DAX1 inh-2 8.3, hgDAF-12 ag 11
COc1ccc(S[C@]2(C(=O)N(C)C)CC(=O)N(S(=O)(=O)c3ccc(F)cc3)[C@@H]2c2ccc(OC)cc2)cc1	none (no result: DAX1 inh-2)
COc1ccc(-c2nc3ccccc3c(=O)n2CCOc2ccc(C)cc2C)cc1	none
COC(=O)C1=C(C)N(Cc2ccc(F)cc2)C(=S)NC1c1cccc(OC)c1 (stereo unspecified)	none (no result: DAX1 inh-2)
Cc1ncoc1C(=O)N1CCc2c([nH]c3ccccc23)C1C1CCCCC1 (stereo unspecified)	hcDAF-12 act 6.1
O=C(O)c1cccc(N2CCCC2=O)c1	none
COc1ccc(C2=NN(C(=O)CSc3ncccn3)C(c3ccc(OC)cc3)C2)cc1 (stereo unspecified)	none
O=C(Nc1nc2c(s1)CCCC2)c1ccc(Br)s1	hcDAF-12 act 6.2
CCCN1CCC(NC(=S)Nc2ccc([N+](=O)[O-])cc2)CC1	none
COc1c(O)ccc(/C=N\NC(=O)c2ccc3c(c2)OCO3)c1[N+](=O)[O-]	DAX1 inh-2 5.5
CC1CCC2(CC1)CCN(CCCOC(=O)Nc1cccc(F)c1)C2=O (stereo unspecified)	none (no result: DAX1 inh-2)
CCOc1ccccc1NC(=O)Nc1ccc2c(c1)CCC2	DAX1 inh-1 3.6
Cc1cc(NS(=O)(=O)c2ccc(NS(=O)(=O)c3ccc(CC(C)C)cc3)cc2)nc(C)n1	DAX1 inh-2 5.8
COc1cccc(/C=N/NC(=O)CCNc2n[nH]c(=O)[nH]c2=O)c1OC	ssDAF-12 act 1.5
CCN(CC)C(=O)CC[C@H]1CC[C@]2(CCCN(C(=O)c3ccco3)C2)O1	none (no result: DAX1 inh-2)
Cc1ccc(NC(=O)OC2CC3CC2[C@H]2CCCCN2C3)cc1 (stereo partly specified)	hgDAF-12 ag 11 (no result: DAX1 inh-2)
COc1ccc(NC(=O)Nc2ccc3c(c2)OCO3)c(C)c1	DAX1 inh-1 4.4
NC(=O)c1cccc(C(N)=O)n1	DAX1 inh-2 6.1
OCCC1CN(CC#Cc2ccccc2)CCN1Cc1ccccc1F (stereo unspecified)	ssDAF-12 act 1.6
Cc1ccccc1C(=O)Nc1cc(S(=O)(=O)N2CCCCC2)ccc1N1CCN(C)CC1	DAX1 inh-2 5.0
O=C(N/N=C/c1ccc([N+](=O)[O-])o1)c1ccc2c(c1)OCO2	none
O=C1NC(=O)C2C3C=CC(C12)C1C(=O)NC(=O)C31 (stereo unspecified)	none (no result: DAX1 inh-2)
Cc1ccc(NC(=O)C2CCCN(c3ncccn3)C2)cc1F (stereo unspecified)	hgDAF-12 ag 12
O=C(CSc1nnc(-c2ccc(O)cc2)o1)Nc1ccc2c(c1)OCCO2	DAX1 inh-1 3.6
O=C(CSc1nc2ccccc2[nH]1)c1ccc2c(c1)OCO2	DAX1 inh-2 6.0
CN(C)N1C(N)=C(C#N)C(c2cccc3ccccc23)C2=C1CC(c1ccccc1)CC2=O (stereo unspecified)	DAX1 inh-2 5.6
Cc1cccc(Cn2cc(COC(=O)Nc3ccc(F)cc3)nn2)c1	none (no result: DAX1 inh-2)
Cc1ccc(OC(=O)COc2ccccc2C)c(-n2nc3ccccc3n2)c1	hcDAF-12 act 6.2
COc1cccc(Cn2nnc(C(=O)Nc3cc(Cl)ccc3OC)c2N)c1	none
COC(=O)C1=C(C)N(Cc2cccc(C(F)(F)F)c2)C(=NCC2CC2)NC1c1ccc(F)cc1 (stereo unspecified)	none (no result: DAX1 inh-2)
O=C(Nc1ccc([N+](=O)[O-])cc1)C(Cc1ccccc1)N1C(=O)c2cccc3cccc(c23)C1=O (stereo unspecified)	ssDAF-12 act 1.4
Cc1ccc(C(=O)NCc2cccs2)cc1S(=O)(=O)N1CCCCC1	ssDAF-12 act 1.2
CCn1c(O)c(/C=C2\C=Nc3ccccc32)sc1=Nc1ccc(C)cc1	none
CCOC(=O)N/N=C/c1c(C)nn(-c2cccc(C(F)(F)F)c2)c1Cl	none
CCC(C(=O)O)n1c(C(F)(F)F)nc2ccccc21 (stereo unspecified)	none
COc1ccc(/C=C/C(=O)Oc2ccc(/C=N/NC(=O)c3ccccc3)cc2)cc1OC	DAX1 inh-2 4.2
CC(=O)Nc1ccc2c(c1Br)Cc1ccccc1-2	hgDAF-12 ag 13
N#Cc1c2c(c(Nc3ccc(F)cc3)n3c1nc1ccccc13)CCCC2	hgDAF-12 ag 11
CCC(C)C(NC(N)=O)C(=O)Nc1ccc(C(=O)OC)cc1 (stereo unspecified)	DAX1 inh-2 4.4
O=C(O)c1ccccc1N1C(=O)c2cccc3cccc(c23)C1=O	none
O=[N+]([O-])c1ccc(COc2cccc(CO)c2)cc1	none (no result: DAX1 inh-2)
CCN1CCCCC(NC(=O)c2cc(OC)c(OC)c(OC)c2)C1=O (stereo unspecified)	none (no result: DAX1 inh-2)
O=[N+]([O-])c1ccc(CSc2nc3ccccc3[nH]2)cc1	none
O=C(c1ccco1)N1C(=O)c2cccc3cccc1c23	none
Cc1cccc(-c2cc3nc4c(c(N5CCOCC5)n3n2)CCCC4)c1	DAX1 inh-1 4.5
COC(=O)c1ccc2c(=O)n(CCCCCC(=O)NC3CCCCC3)c(=O)[nH]c2c1	hcDAF-12 act 5.8 (no result: DAX1 inh-2)
Cc1ccc2cc(CCNC(=O)c3cccc([N+](=O)[O-])c3)c(=O)[nH]c2c1	none
Cn1c(-c2nonc2N)nc2ccccc21	none
Cc1c(C(=O)NCc2ccco2)oc2c(F)cccc12	hcDAF-12 act 5.9
O=C(N/N=C1\CCc2ccccc21)c1ccccc1Cl	hgDAF-12 ag 11.9
CCCCCCn1c(Br)nc2c1c(=O)n(C)c(=O)n2C	ssDAF-12 act 1.0
O=C1CCC[C@H]2C[C@H](NCc3cccc(F)c3)CC[C@]23CCCN13	none (no result: DAX1 inh-1, DAX1 inh-2)
COc1ccc(NC(=O)Nc2ccc(F)cc2F)c(C)c1	none
CCCCCn1c(=O)[nH]c2cc(C(=O)O)ccc2c1=O	none
CCOC(=O)N1C(=O)C[C@](Sc2ccc(OC)cc2)(C(=O)N2CCOCC2)[C@H]1c1ccc(OC)cc1	none (no result: DAX1 inh-2)
Cc1nc(-c2ccccc2)sc1C(=O)O	none
